Sampled rows, rich in hits. Any-hit rate of the full collection: about 1.3%.
LYPLA2 inh – blocks human lysophospholipase 2, a PME1 counter-screen; O95372; recombinant LYPLA2, FP-Rh probe fluorescence polarization; inhibition, % at 5.9 µM; actives 0.38% (n = 320,000);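 active = inhibition above the screen-wide mean plus 3 SD, limit set per campaign, cut at about 26% in these data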;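 note: 0% = LYPLA2 with DMSO and 100% = wells lacking LYPLA2 enzyme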
Target sequence (O95372 whole entry, looked up): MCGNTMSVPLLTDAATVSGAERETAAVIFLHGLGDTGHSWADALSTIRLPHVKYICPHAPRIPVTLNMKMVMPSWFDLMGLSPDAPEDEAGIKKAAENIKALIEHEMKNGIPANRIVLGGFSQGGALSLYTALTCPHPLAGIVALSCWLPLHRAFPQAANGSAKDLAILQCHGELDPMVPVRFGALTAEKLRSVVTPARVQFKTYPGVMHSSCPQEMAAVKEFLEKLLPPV
LYPLA1 inh – blocks human lysophospholipase 1, a PME1 counter-screen; recombinant LYPLA1, FP-Rh probe fluorescence polarization; inhibition, % at 5.9 µM; O75608; actives 0.16% (n = 320,000);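 active = inhibition above the mean of all tested compounds plus 3 SD, set per campaign, cut at about 14% in these data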;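 note: inhibitors block serine hydrolase probe labeling of LYPLA1 so polarization falls; 0% = enzyme with DMSO and 100% = wells lacking LYPLA1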
Target sequence (O75608 whole entry, looked up): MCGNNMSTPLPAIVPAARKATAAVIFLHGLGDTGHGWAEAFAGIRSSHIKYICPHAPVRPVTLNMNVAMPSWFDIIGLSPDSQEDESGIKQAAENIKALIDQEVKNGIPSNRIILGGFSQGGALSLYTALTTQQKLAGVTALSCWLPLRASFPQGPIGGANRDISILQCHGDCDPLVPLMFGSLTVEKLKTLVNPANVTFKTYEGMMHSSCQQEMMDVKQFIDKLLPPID
Fam108B counter – blocks mouse Fam108B hydrolase in RBBP9 counter-screen | inhibition, % at 9.51 µM | recombinant Fam108B, FP-Rh probe fluorescence polarization | actives 0.33% (n = 300,000);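 active = inhibition above the screen mean inhibition plus 3 SD, computed separately per campaign, cut at about 18% in these data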;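 note: inhibitors lower polarization as less probe binds the enzyme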
PREPL inhibitor – inhibitors of human prolyl oligopeptidase-like enzyme PREPL; AID 2751; inhibition, % at 5.96 µM; actives 0.68% (n = 320,000); recombinant PREPL, fluorescence polarization activity-based probe;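 note: 0% = enzyme with DMSO and 100% = wells lacking enzyme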
PME-1 inh – PME-1 (human) inhibition. recombinant PME-1, FP-Rh probe fluorescence polarization. inhibition, % at 5.9 µM. Q9Y570. actives 0.53% (n = 320,000);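 active = inhibition above the campaign mean of all compounds plus 3 SD, cut at about 26% in these data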;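 note: competitive labeling of PME-1 active site by serine hydrolase directed probe; 0% = PME-1 with DMSO and 100% = wells lacking PME-1 enzyme; inhibitors block probe labeling so polarization falls and inhibition rises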
Fam108b inh conf – confirmation of mouse Fam108b serine hydrolase inhibitors. shares compounds with Fam108B counter. recombinant Fam108b, FP-Rh probe fluorescence polarization. inhibition, % at 9.51 µM. actives 44% (n = 930). AID 1978;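 active = inhibition above a limit from the primary screen, the mean over all compounds plus 3 SD, cut at about 19% in these data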;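 note: 0% = median of active Fam108b wells and 100% = catalytically dead S170A mutant; inhibitors free the probe so polarization falls as inhibition rises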
Fam108b ABPP HTS – mouse ABHD17B inhibition. shares compounds with Fam108B counter. recombinant Fam108b, gel-based ABPP, fluorophosphonate probe. inhibition, % at 20 µM. actives 44% (n = 260). AID 588649; in the data active = inhibition above about 40%
LYPLA1 conf – LYPLA1 (human) inhibition, confirmation counter-screen. actives 69% (n = 480). recombinant LYPLA1, FP-Rh probe fluorescence polarization. AID 2233. shares compounds with LYPLA1 inh. inhibition, % at 5.9 µM;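 active = mean inhibition across replicates above the hit cutoff set in the primary screen, cut at about 15% in these data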;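 note: loss of FP-Rh probe labeling of LYPLA1 seen as lower polarization; 0% = LYPLA1 with DMSO and 100% = wells lacking LYPLA1 enzyme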
LYPLA2 confirm – LYPLA2 (human) inhibition, confirmation counter-screen; shares compounds with LYPLA2 inh; inhibition, % at 5.9 µM; AID 2232; actives 72% (n = 1,100); recombinant LYPLA2, FP-Rh probe fluorescence polarization;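 active = mean inhibition across replicates above the hit cutoff set in the primary screen, cut at about 26% in these data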;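 note: blocked labeling of the enzyme by serine hydrolase FP-Rh probe lowers polarization; 0% = enzyme with DMSO and 100% = wells lacking LYPLA2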
LYPLA2 ABPP – inhibitors of human LYPLA2. shares compounds with LYPLA2 inh. actives 30% (n = 150). rhLYPLA2 in mouse brain proteome, gel ABPP FP-Rh. inhibition, % at 20 µM. AID 652029;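 active = inhibition of LYPLA2 enzyme probe labeling above about 50%, limit read from the data; inactive = inhibition below that limit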;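 note: loss of FP-Rh probe labeling of the LYPLA2 gel band measured as band density; 0% = DMSO only control band and 100% = blank gel background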
PREPL inh cf – confirmation of human PREPL enzyme inhibitors. shares compounds with PREPL inhibitor. recombinant PREPL, fluorescence polarization activity probe. inhibition, % at 5.96 µM. actives 67% (n = 2,000). AID 2803;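 note: 0% = protein with DMSO and 100% = wells lacking protein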
The depositor's hits bear a star; nt = no result given. Cut-off read from the data, not from the text of the source, unless noted: active = inhibition above about 43%; inactive = the rest.

SMILES	LYPLA2 inh	LYPLA1 inh	Fam108B counter	PREPL inhibitor	PME-1 inh	LYPLA2 confirm	PREPL inh cf	others
CCCC[C@@H](C)C[C@@H](C)C(=O)N(C)[C@@H](CC(C)C)C(=O)N[C@H](C(=O)N(C)[C@H](C(=O)N1C[C@@H](O)C[C@H]1C(=O)N1C(=O)C=C[C@@H]1C)C(C)C)C(C)OC(C)=O (stereo partly specified)	nt	nt	nt	50*	nt	nt	48*
CCN1C[C@]2(COC(=O)c3ccccc3N)CC[C@H](OC)C34[C@@H]5C[C@H]6[C@H](OC)[C@@H]5[C@](O)(C[C@@H]6OC)[C@@](O)([C@H]13)[C@@H](OC)[C@@H]42	5	0	-1	53*	0	nt	46*
Oc1c(Br)c(Br)c(Br)c(Br)c1Br	56*	25*	nt	6	75*	58*	nt	LYPLA1 conf=30*
Cc1nc2cc(C(F)(F)F)ccc2n1C1CCN(Cc2nnnn2Cc2cccs2)CC1	27*	-1	1	8	-4	23	nt
CC(C)=CCN1CC[C@@]2(C)c3cc(O)ccc3CC1C2C (stereo partly specified)	nt	nt	nt	5	nt	nt	nt
C[n+]1c2ccccc2nc2ccc(NCCO)cc21	63*	70*	72*	69*	71*	48*	66*	Fam108b inh conf=42*;Fam108b ABPP HTS=0;LYPLA1 conf=63*
OCCNc1c2c(nc3ccccc13)CCCC2	4	-2	-1	6	-12	nt	nt
Cc1nonc1OCCNCCNc1ccc([N+](=O)[O-])c2cccnc12	7	1	0	-4	-1	nt	nt
CCS(=O)(=O)NCc1nnc2n1-c1ccc(Cl)cc1C(c1ccccc1)=NC2	2	-3	0	7	-1	nt	nt
CN(C)C1C(=O)C(C(N)=O)=C(O)C2(O)C(=O)C3=C(O)c4c(O)cccc4C(C)(O)C3C(O)C12 (stereo unspecified)	4	-2	15	20	-10	nt	nt
OCCOCCO	2	1	-1	3	4	nt	nt
CCc1cc(=O)[nH]c(SCCCF)n1	-6	1	-10	4	0	nt	nt
C[C@]12CCC3C(CC[C@H]4C[C@@H](O)CC[C@]34C)C1[C@H]1CN=N[C@H]1[C@@H]2O (stereo partly specified)	nt	nt	nt	3	nt	nt	nt
COc1ccc2[nH]cc(CCN)c2c1	6	0	-4	14	-8	nt	nt
CCOC(=O)C(=CNc1ccc(C(O)(C(=O)OCC)C(F)(F)F)cc1C)C(=O)OCC (stereo unspecified)	-1	1	2	-1	1	nt	nt
O=C(COc1ccccc1)N1CCN(CCN2C(=O)c3cccc4cccc(c34)C2=O)CC1	16	3	1	8	-1	nt	nt
COc1ccc2[nH]c3c(c2c1)CCN=C3C	-4	-6	2	82*	4	nt	41
COc1ccc(/C=N\N=C(N)N)cc1	4	4	1	-2	-1	nt	nt
Clc1ccc(C(c2ccc(Cl)cc2)n2cc[n+](CC(OCc3ccc(Cl)cc3Cl)c3ccc(Cl)cc3Cl)c2)cc1 (stereo unspecified)	32*	22*	3	-2	2	43*	nt	LYPLA1 conf=52*
Oc1ccccc1-[n+]1c(-c2ccccc2)cc(-c2ccccc2)cc1-c1ccccc1	-1	-3	-5	-6	2	nt	nt
CCOC(=O)c1c(NS(=O)(=O)c2ccccc2)n(CCCOC)c2nc3ccccc3nc12	96*	83*	9	46*	33*	0	11	LYPLA1 conf=1
Brc1ccc(-[n+]2c(-c3ccccc3)cc(-c3ccccc3)cc2-c2ccccc2)cc1	-1	4	-2	56*	3	nt	56*
Cc1nc2c(=O)n(C)c(=O)nc-2n(C)n1	88*	88*	66*	44*	36*	95*	51*	Fam108b inh conf=82*;Fam108b ABPP HTS=5;LYPLA1 conf=83*
[O-]c1ccccc1-[n+]1c(-c2ccccc2)cc(-c2ccccc2)cc1-c1ccccc1	-1	-2	-4	45*	1	nt	54*
COc1ccc(OCC(=O)N2CCN(Cc3nc4cc([N+](=O)[O-])ccc4n3C)CC2)cc1	3	2	0	7	4	nt	nt
SMILES	LYPLA2 inh	LYPLA1 inh	Fam108B counter	PREPL inhibitor	PME-1 inh	LYPLA2 confirm	PREPL inh cf	others
CCn1c(O)c(C=NCc2cccs2)c(=O)[nH]c1=O	1	0	3	-2	3	nt	nt
NC(N)=N/N=C/c1ccc(N(c2ccccc2)c2ccccc2)cc1	8	3	19*	77*	16	nt	68*	Fam108b inh conf=19*
O=C(NC(=C(Cl)Cl)P(=O)(c1ccccc1)c1ccccc1)c1ccccc1	0	-2	-2	-1	5	nt	nt
O=C(COc1ccccc1F)N1CCN(CCN2C(=O)c3cccc4cccc(c34)C2=O)CC1	38*	8	-2	-6	5	35*	nt
O=C(COc1ccc(Cl)cc1)N1CCN(Cc2ccc([N+](=O)[O-])cc2)CC1	57*	9	-2	1	-3	61*	nt	LYPLA2 ABPP=47
CNc1ccc2nc3ccccc3[n+](C)c2c1	117*	103*	102*	98*	116*	94*	84*	Fam108b inh conf=67*;Fam108b ABPP HTS=15;LYPLA1 conf=83*
CCN(CC)c1ccc(CN2CC=C(c3ccc(F)cc3)CC2)cc1	-3	-1	-2	46*	4	nt	37
CCn1nc(-c2ccccc2)nc2c(=O)n(C)c(=O)nc1-2	96*	89*	65*	56*	42*	nt	44*	Fam108b inh conf=86*;Fam108b ABPP HTS=0
C=CCn1c(O)c(C=NCCN2CCOCC2)c(=O)[nH]c1=S	0	0	0	6	0	nt	nt
O=C(COc1ccc(Cl)cc1Cl)N1CCN(C/C=C/c2ccccc2)CC1	76*	13	2	-18	3	78*	nt	LYPLA2 ABPP=56*
O=C1C(=O)c2ccccc2-c2ccccc21	85*	83*	64*	53*	37*	90*	50*	Fam108b inh conf=65*;Fam108b ABPP HTS=15;LYPLA1 conf=85*
Oc1c(Br)cc(Br)cc1Br	1	1	nt	12	5	nt	nt
CCN1C[C@]2(COC)CC[C@H](O)[C@]34C1[C@](O)([C@@H](OC)[C@H]23)[C@@]1(O)C[C@H](OC)[C@H]2C[C@@H]4[C@@H]1[C@H]2OC	0	1	2	1	-3	nt	nt
